About 83,000 compounds went through this panel and 20% of them were active in at least one assay; those are over-represented in the sample as a whole.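 Values shown are percent growth following 48 h exposure of cells in 96-well plates to a single concentration of compound; below 10 was considered active.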 A number with no mark means an inactive call. Activity calls are given as the source filed them.

What all share (assay): NCI-60 one-dose screen, 48 h (100 = growth as untreated, 0 = no growth, -100 = all killed)
One test has as its system NCI-H23 lung. Conditions: 10 µM unless noted.
A further test relates to NCI-H226 lung. Conditions: 10 µM unless noted.
Another test has as its system NCI-H322M lung. Conditions: 10 µM unless noted.
Another test relates to HOP-62 NSCLC. To be noted: 10 µM unless noted.
The next test deals with NCI-H460 lung. To be noted: 10 µM unless noted.
The next test has as its system HOP-92 NSCLC. Conditions: 10 µM unless noted.
Another test relates to NCI-H522 lung. Conditions: 10 µM unless noted.
The next test relates to A549/ATCC NSCLC. Conditions: 10 µM unless noted.
For the next test, the system named is 786-0 renal. Conditions: 10 µM unless noted.
The subject of a further test is COLO 205 colon. Conditions: 10 µM unless noted.
The next test concerns DU-145 prostate. Conditions: 10 µM unless noted.
For another test, the system named is K-562 leukemia. To be noted: 10 µM unless noted.
The test system of a further test is MALME-3M melanoma. Conditions: 10 µM unless noted.
For another test, the system named is MDA-MB-231 breast. To be noted: 10 µM unless noted.
The subject of another test is RXF 393 renal. To be noted: 10 µM unless noted.
The subject of a further test is SF-268 CNS. To be noted: 10 µM unless noted.
The test system of the next test is SF-295 CNS. To be noted: 10 µM unless noted.
In the next test the test system is SF-539 CNS. To be noted: 10 µM unless noted.
Another test relates to UACC-257 melanoma. To be noted: 10 µM.
The next test has as its system M14 melanoma. To be noted: 10 µM unless noted.

For `O=C(NNc1nc2cc(F)cc(F)c2n2cccc12)c1ncccn1`, the growth with NCI-H23 lung is 11.2%; in the test on NCI-H226 lung, -2.14% (active); in the test on NCI-H322M lung, 25.5%; in the test with HOP-62 NSCLC, 19.7%; in the test on NCI-H460 lung, 6% (active); in the test on HOP-92 NSCLC, 61.2%. Also, the growth with NCI-H522 lung was -2.87% (active); in the test with A549/ATCC NSCLC, 18.7%; in the test with 786-0 renal, 0.547% (active); with COLO 205 colon, 16.9%; in the test on DU-145 prostate, 20.6%; with K-562 leukemia it was 17.8%. Further, the growth in the test on MALME-3M melanoma was 25.9%; in the test on MDA-MB-231 breast it was 34.9%; with RXF 393 renal, 33%; with SF-268 CNS, 13.6%; in the test with SF-295 CNS, 12.6%; with SF-539 CNS, -0.152% (active). The growth with UACC-257 melanoma is 12.9%; with M14 melanoma, -18.1% (active).
Regarding `Clc1ccc(-c2csc(N/N=C/c3nc4ccccc4n3C3CC3)n2)cc1`, the growth in the test with NCI-H23 lung was 98.5%; in the test on NCI-H226 lung it was 91.5%; in the test on NCI-H322M lung, 98.5%; in the test on HOP-62 NSCLC it was 106%; in the test on NCI-H460 lung, 105%; with HOP-92 NSCLC, 105%. For the same molecule, the growth with NCI-H522 lung was 93%; in the test with A549/ATCC NSCLC, 95.5%; with 786-0 renal it was 109%; with COLO 205 colon it was 104%; with DU-145 prostate, 113%; with K-562 leukemia, 107%. Moreover, the growth with MALME-3M melanoma is 96.3%; in the test on MDA-MB-231 breast it was 96.7%; in the test with RXF 393 renal, 107%; in the test on SF-268 CNS, 94.7%; with SF-295 CNS, 96.5%; in the test on SF-539 CNS, 99.4%. Moreover, the results for the growth in the test with UACC-257 melanoma and with M14 melanoma were 91% and 91.9%, respectively.
As for `Cc1ccc(Nc2ncnc3c2c(C)nn3-c2ccc([N+](=O)[O-])cc2)cc1`, the growth is 77.3% with NCI-H23 lung; 8.18% (active) in the test with NCI-H226 lung; 88.5% in the test on NCI-H322M lung; 60.3% in the test on HOP-62 NSCLC; 30.7% with NCI-H460 lung; 111% in the test on HOP-92 NSCLC. Also, the growth with NCI-H522 lung is 74.8%; in the test with A549/ATCC NSCLC, 45.1%; with 786-0 renal, 86.9%; in the test on COLO 205 colon, 72.2%; with DU-145 prostate it was 89.4%; in the test with K-562 leukemia, 69.1%. Moreover, the growth was 84.7% with MALME-3M melanoma; 80.8% in the test on MDA-MB-231 breast; 60.8% in the test on RXF 393 renal; 79.1% in the test with SF-268 CNS; 69.7% in the test with SF-295 CNS; 74.4% with SF-539 CNS. The growth in the test with UACC-257 melanoma is 93.3%; in the test on M14 melanoma it was 80.6%.
In the case of `Cc1cn(-c2cc(NC(=O)c3cncc(C#Cc4cnc5ccc(O[C@H]6CCOC6)nn45)c3)cc(C(F)(F)F)c2)cn1`, the growth with NCI-H23 lung is 53.7%; with NCI-H226 lung, 44.9%; with NCI-H322M lung, 105%; with HOP-62 NSCLC, 87.9%; in the test with NCI-H460 lung, 99.9%; in the test with HOP-92 NSCLC, -9.26% (active). For the same molecule, the growth in the test with NCI-H522 lung is 93.2%; with A549/ATCC NSCLC it was 91.7%; in the test on 786-0 renal, 105%; in the test with COLO 205 colon, 69.1%; in the test with DU-145 prostate, 91.8%; in the test on K-562 leukemia, 12.9%. The growth is 52.7% with MALME-3M melanoma; 47.7% with MDA-MB-231 breast; 60.4% in the test with RXF 393 renal; 94.7% with SF-268 CNS; 96.8% in the test with SF-295 CNS; 59.3% in the test with SF-539 CNS. Further, the growth in the test on UACC-257 melanoma is 97.1%; with M14 melanoma it was 57.7%.
For `CN1CCN(Cc2ccc(NC(=O)c3cncc(C#Cc4cnc5ccc(O[C@H]6CCOC6)nn45)c3)cc2C(F)(F)F)CC1`, the growth with NCI-H23 lung is -53.5% (active); with NCI-H226 lung, -63.8% (active); in the test on NCI-H322M lung, -36.4% (active); in the test on HOP-62 NSCLC, -77.7% (active); in the test on NCI-H460 lung, -77.7% (active); in the test on HOP-92 NSCLC, -38.3% (active). In addition, the growth is -72.1% (active) with NCI-H522 lung; -87.7% (active) with A549/ATCC NSCLC; -89.7% (active) in the test with 786-0 renal; -89.1% (active) with COLO 205 colon; -78.9% (active) in the test on DU-145 prostate; 0.583% (active) in the test with K-562 leukemia. Besides, the growth with MALME-3M melanoma was -87.5% (active); in the test with MDA-MB-231 breast it was -59.7% (active); in the test on RXF 393 renal it was -76.9% (active); in the test with SF-268 CNS it was -63.8% (active); with SF-295 CNS, -81.8% (active); in the test on SF-539 CNS it was -92% (active). For the same molecule, the growth is -52% (active) with UACC-257 melanoma and -87.2% (active) with M14 melanoma.
On to `CCOC(=O)c1c(NC(=O)c2cccc(C(F)(F)F)c2)sc2c(CN3CCN(C)CC3)c(O)ccc12`, for which the growth with NCI-H23 lung is 53.4%; with NCI-H226 lung it was 83.8%; with NCI-H322M lung, 8.01% (active); in the test on HOP-62 NSCLC, 38.8%; in the test with NCI-H460 lung, -64.4% (active); with HOP-92 NSCLC, 30.7%. Further, the growth in the test on NCI-H522 lung is -14.4% (active); with A549/ATCC NSCLC, 32%; in the test with 786-0 renal it was -83.6% (active); in the test on COLO 205 colon, -55.1% (active); in the test on DU-145 prostate, -85.6% (active); in the test with K-562 leukemia, 1.42% (active). For the same molecule, the growth is -86.6% (active) with MALME-3M melanoma; -75.5% (active) in the test with MDA-MB-231 breast; 35.1% in the test on RXF 393 renal; 26.2% in the test on SF-268 CNS; -81% (active) with SF-295 CNS; -94.7% (active) in the test on SF-539 CNS. Also, the growth in the test with UACC-257 melanoma is 28.1%; in the test on M14 melanoma, -54.6% (active).
Regarding `CCN1C(=O)N(CC)C2SC(N/N=C/c3ccccc3)=NC21` (stereo not given), the growth with NCI-H23 lung was 31.1%; in the test with NCI-H226 lung, 43%; with NCI-H322M lung, 51.7%; with HOP-62 NSCLC, 38.3%; in the test with NCI-H460 lung, 6.05% (active); in the test with HOP-92 NSCLC, 2.09% (active). Besides, the growth with NCI-H522 lung was -34.3% (active); in the test on A549/ATCC NSCLC, 28.7%; in the test on 786-0 renal, 32.7%; in the test on COLO 205 colon, -43.5% (active); in the test with DU-145 prostate it was 22.5%; in the test with K-562 leukemia it was 14.7%. The growth was 58.2% in the test on MALME-3M melanoma; 26% in the test on MDA-MB-231 breast; 41.5% with RXF 393 renal; 47.6% in the test with SF-268 CNS; 12.8% in the test with SF-295 CNS; -11.2% (active) in the test on SF-539 CNS. Moreover, the growth is 62.9% in the test on UACC-257 melanoma and 12.3% with M14 melanoma.

The values are drawn from PubChem BioAssay (NCI).
